Our source for the inhibition values is PubChem BioAssay AID1259374 (The Scripps Research Institute Molecular Screening Center, 2018).

About 5,900 (0.91%) of roughly 650,000 compounds were called active. The sample holds actives, similar compounds and a random draw of the others, so the mix is not that of the screen. A number with no mark means an inactive call. Cut-off read from the data, not from the text of the source: active = inhibition above about 50%; inactive = the rest.

Microphthalmia-associated transcription factor (Homo sapiens), sequence (O75030 whole entry, looked up): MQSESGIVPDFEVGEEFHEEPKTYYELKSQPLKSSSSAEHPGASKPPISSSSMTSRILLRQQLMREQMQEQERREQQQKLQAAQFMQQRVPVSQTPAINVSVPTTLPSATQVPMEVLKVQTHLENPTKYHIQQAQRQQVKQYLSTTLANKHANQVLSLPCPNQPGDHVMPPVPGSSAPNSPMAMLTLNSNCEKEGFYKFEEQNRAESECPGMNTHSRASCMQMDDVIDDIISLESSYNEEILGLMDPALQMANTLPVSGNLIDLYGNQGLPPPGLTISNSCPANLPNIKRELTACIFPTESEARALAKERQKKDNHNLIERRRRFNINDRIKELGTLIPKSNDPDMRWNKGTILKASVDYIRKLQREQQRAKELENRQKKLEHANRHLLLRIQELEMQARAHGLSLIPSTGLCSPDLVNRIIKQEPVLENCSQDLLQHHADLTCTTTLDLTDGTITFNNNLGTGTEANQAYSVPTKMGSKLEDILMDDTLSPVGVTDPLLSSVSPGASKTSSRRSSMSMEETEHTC

This assay addresses Microphthalmia-associated transcription factor (Homo sapiens) (UniProt O75030). Briefly: MITF inhibitors, primary screen, biochemical, AlphaScreen, human (AID 1259374).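 Note: 0% = vehicle wells with protein.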 The note with it: AlphaScreen MITF homodimerization, bead proximity signal; at 2.6 µM; hits give high values.
Consider `Cc1nn(C(=O)c2cccnc2)c(C)c1Sc1ccccc1[N+](=O)[O-]`, for which the inhibition is 2.63%.

Take `O=C(N/N=C\c1ccc(Cl)cc1Cl)c1ccccc1O`: the inhibition is 9.14%.

On to `CCOC(=O)/C(C#N)=C/c1ccccc1OC`, for which the inhibition was -4.17%.

For the compound `NC(=O)CC[C@H](NC(=O)c1ccc(F)cc1)C(=O)OCC(=O)c1ccccc1`, the inhibition is 1.49%.

Take `CC1CCC2C(=O)N(c3ccc(I)cc3)C(=O)C2C1` (stereo not given): the inhibition is 51.1% (active).

In the case of `Cc1ccc(NC(=O)c2ccc(NC(N)=O)cc2)cc1`, the inhibition was -11%.

For `COc1ccc(C2=NNc3cccc4c(OC)ccc2c34)cc1OC`, the inhibition is 51.8% (active).

As to `CC(C)(C)NCCOCCOc1ccc(I)cc1`, the inhibition was 40.6%.

In the case of `O=C(Nc1cccc(-c2nc3cccnc3s2)c1)C(F)(F)F`, the inhibition was -3.61%.

In the case of `Cc1ccc(Cl)c(OCCn2cnc3ccccc3c2=O)c1`, the inhibition was 10.1%.

With `CSc1ccc(CN2CCN(Cc3cccc(Oc4ccccc4)c3)CC2)cc1`, the inhibition was 52% (active).

As to `Cc1cc(N2CCOCC2)ccc1/C=C1\C(=O)NC(=S)N(c2ccccc2)C1=O`, the inhibition is -14.9%.

Consider `O=c1cc(CNc2ccc(S(=O)(=O)N3CCCC3)cc2)c2cc3c(cc2o1)CCC3`, for which the inhibition was 10.1%.

As for `c1ccc2c(-c3nc(Nc4ccc(N5CCOCC5)cc4)c4ncn(C5CCCCC5)c4n3)csc2c1`, the inhibition was 1.65%.

`COc1cc(/C=C2/SC(=S)N(C(CCSC)C(=O)O)C2=O)ccc1O` (stereo not given): the inhibition was 15.5%.

As to `CC1SC2(CCCCC2)N(c2ccc(F)cc2)C1=O` (stereo not given), the inhibition was -0.68%.

For the compound `COc1cc(C=O)ccc1OCC(=O)c1ccc(C)c(C)c1`, the inhibition was 11.1%.

As to `COc1ccc(OC)c(CN2CCN(Cc3ccccc3OC)CC2)c1`, the inhibition is 65.1% (active).

Consider `Cc1cc2nc(N3CCCN(Cc4cccnc4)CC3)nc(C)c2cc1C`, for which the inhibition was 6.51%.

`c1ccc(C(Sc2nnc(COc3ccc(C4CCCCC4)cc3)n2-c2ccccc2)c2ccccc2)cc1`: the inhibition is 15.4%.

As to `CC(C)n1c(N2CCOCC2)nc2c(Nc3ccc(Oc4ccccc4)cc3)ncnc21`, the inhibition is 9.27%.

With `CCOC(=O)C1=C(C)N=c2s/c(=C\c3c[nH]c4ccccc34)c(=O)n2C1c1ccc(OC)c2ccccc12` (stereo not given), the inhibition is 12.2%.

As for `CCOC(=O)c1c(NC(=O)CSc2nnc(CNC(=O)c3cccc(OC)c3)n2C)sc2c1CCCCC2`, the inhibition was -18.6%.

Take `O=C(c1cnn2c(C(F)(F)F)cc(-c3ccco3)nc12)N1CCN(C(c2ccccc2)c2ccccc2)CC1`: the inhibition was -6.87%.

Consider `COc1cc(/C=C/C(=O)OCC(N)=O)ccc1OCC#N`, for which the inhibition is 6.64%.

Turning to `COc1cccc(NC(=O)C2CCN(S(=O)(=O)c3ccc4c(c3)oc(=O)n4C)CC2)c1`, the inhibition is -1.03%.

Turning to `O=C(c1ccc(C(=O)N2CCN(Cc3ccccc3)CC2)cc1)N1CCN(Cc2ccccc2)CC1`, the inhibition was 6.34%.

As to `O=C(c1ccccc1F)N1CCN(c2ccc(-c3cccnc3)nn2)CC1`, the inhibition was 4.6%.

Regarding `CCC(C)NCCOCCOc1cc(C)cc(C)c1C` (stereo not given), the inhibition was 70.4% (active).

For the compound `O=C(c1ccc2c(c1)C(=O)N(Cc1cccnc1)C2=O)c1ccc2c(c1)C(=O)N(Cc1cccnc1)C2=O`, the inhibition is 104% (active).

As for `CCOc1ccccc1NC(=O)c1ccccc1NC(=O)c1ccc(OC)cc1`, the inhibition is -3.48%.

Consider `CCCS(=O)(=O)N1CCc2ccc(NC(=O)/C=C/c3ccco3)cc2C1`, for which the inhibition was 14.1%.

As for `CC1CN(CCOc2ccc(Cl)c3ccccc23)CC(C)O1` (stereo not given), the inhibition is 27.1%.

With `O=C(CCS(=O)(=O)c1cccc2nonc12)N1CCCC1`, the inhibition was 11.4%.

For `Cc1cc(OCCCN2CCN(Cc3ccccc3)CC2)ccc1[N+](=O)[O-]`, the inhibition is 69.8% (active).

As for `CC(=O)N1CCc2cc(Br)cc(S(=O)(=O)N3CCN(Cc4ccccc4)CC3)c21`, the inhibition is 13.2%.

As for `Cc1cncn(CC(=O)NCCOc2ccccc2)c1=O`, the inhibition is -1.97%.

`CN(C)CCCN(CCCN(C)C)Cc1ccc([N+](=O)[O-])cc1`: the inhibition was 37.3%.

For `CN1CCN(S(=O)(=O)c2ccc(F)c(Cl)c2)CC1`, the inhibition is 19.5%.

In the case of `CCOC(=O)CSc1ccc(C(=O)N2CCN(Cc3ccc(OC)c(OC)c3OC)CC2)cc1[N+](=O)[O-]`, the inhibition was -5.49%.

Take `CCc1cccc(OCCOCCn2ccnc2)c1`: the inhibition is 65.1% (active).

Take `Cc1ccc(OCCCCNC(C)(C)C)cc1C`: the inhibition was 1.35%.

On to `CN(Cc1ccccc1)C(=O)Cc1c(C(=O)O)n(C)c2ccccc12`, for which the inhibition was 12.8%.

Regarding `COc1ccc(CN2CCN(Cc3ccccc3OC)CC2)cc1Br`, the inhibition was 77.2% (active).

As to `COc1ccccc1CN1CCN(S(=O)(=O)c2ccc([N+](=O)[O-])cc2)CC1`, the inhibition was 39.9%.

Consider `COc1ccc(Br)cc1CN1CCN(CCOCCO)CC1`, for which the inhibition was 66.6% (active).

As for `COc1cc(CN(CCN(C)C)Cc2ccccc2)cc(OC)c1`, the inhibition is 70% (active).

As to `COc1cccc(CCNC(=O)CC2C(=O)NCCN2Cc2cccc(C(F)(F)F)c2)c1` (stereo not given), the inhibition was 10.1%.

`CCN1CCN(CCOCCOc2ccc([N+](=O)[O-])cc2)CC1`: the inhibition was 72% (active).

For the compound `CCNC(=S)NNC(=O)c1cccc(S(=O)(=O)Nc2ccc(C)cc2C)c1`, the inhibition was 6.71%.

`COc1ccc(CNc2ccc3ncc(-c4cccc(O)c4)n3n2)cc1`: the inhibition was -19%.

`CCCOc1cccc(C(=O)Nc2ccc3oc(-c4cccc5c(Br)cccc45)nc3c2)c1`: the inhibition was 3.22%.

In the case of `CCOc1ccc(C(NC(=O)c2cc(OC)c(OC)c(OC)c2)c2cc(Cl)c3cccnc3c2O)cc1` (stereo not given), the inhibition was 17.1%.

Turning to `COc1ccc(NC(=O)c2cc(C3CC3)on2)cc1`, the inhibition is -14%.

On to `c1ccc(Nc2cc(NCc3ccc4c(c3)OCO4)ncn2)cc1`, for which the inhibition is -2.56%.

On to `CC1=C(C#N)C(=O)NC(=O)/C1=C/c1ccc(-c2ccc(Cl)cc2Cl)o1`, for which the inhibition is 13.9%.

`COc1cc(CN2CCN(Cc3cccnc3)CC2)cc(OC)c1OC`: the inhibition is 80.7% (active).

Regarding `O=S(=O)(c1ccc(F)cc1)N1CCN(CCCc2ccccc2)CC1`, the inhibition was 43.8%.

With `Cc1ccc(S(=O)(=O)N(CCC(=O)NCC2CCCO2)Cc2c(Cl)cccc2Cl)cc1` (stereo not given), the inhibition was -0.49%.

With `CC(C)Nc1cc(N2CCC3(CC2)OCCO3)c2noc3c2c1C(=O)c1ccccc1-3`, the inhibition is 55.8% (active).

In the case of `Cc1nccn1CC(O)COc1ccc(Br)cc1` (stereo not given), the inhibition is 4.86%.

As to `COCCn1nnnc1C(C)N(CCCO)Cc1cc2cc(C)ccc2[nH]c1=O` (stereo not given), the inhibition is -3.49%.

As to `CCCC(=O)NC(c1ccccc1OC)c1cc([N+](=O)[O-])c2cccnc2c1O` (stereo not given), the inhibition was 56.2% (active).

Take `CCOC(=O)c1ccccc1NC(=O)C1CC(=O)N(c2ccc(Cl)c(Cl)c2)C1` (stereo not given): the inhibition was -0.38%.

Take `CC1CN(C(=O)COC(=O)c2cc(O)c(O)c(O)c2)CC(C)O1` (stereo not given): the inhibition was 54.2% (active).

For `COc1ccc(OCCCC(=O)Nc2ccccc2)cc1`, the inhibition was 14.3%.

With `O=C(CC1CCCCC1)NCc1ccc(F)cc1`, the inhibition is -4.27%.

With `Cc1ccc(-c2n[nH]c(CNC(=O)c3cnccn3)n2)cc1`, the inhibition was 1.68%.

With `O=C(NCc1ccccc1)N1CCN(c2ccc(-c3ccncc3)nn2)CC1`, the inhibition is -7.08%.

With `NC(=O)c1ccccc1NC(=O)CNCc1ccco1`, the inhibition was -15.5%.

Consider `Cn1c(CC(=O)NNC(=O)CNC(=O)c2ccc(Br)cc2)nc2ccccc21`, for which the inhibition was 8.22%.

Consider `C/C(=N\Nc1nc(C(C)(C)C)cs1)c1ccccc1O`, for which the inhibition is 6.2%.

As for `Cc1ccc(SCC(=O)NCc2nc(-c3ccc(C)cc3)no2)cc1`, the inhibition is -3.11%.

`CCCn1c(=O)c(C(=O)NCc2ccc(Cl)cc2)c(O)c2ccccc21`: the inhibition was 13.8%.

For `CCS(=O)(=O)N1CCC(N2CCN(c3ccccc3)CC2)CC1`, the inhibition is 11.4%.

In the case of `CC1CCN(S(=O)(=O)c2ccc(Cl)c(C(=O)Nc3ccccc3[N+](=O)[O-])c2)CC1`, the inhibition is 51% (active).

As to `CCCC(C)C(=O)Nc1nc2c(s1)C(=O)CC(C)(C)C2` (stereo not given), the inhibition was 6.86%.

As for `OC1CCCN(Cc2ccc3c(c2)OCO3)C1` (stereo not given), the inhibition is 6.89%.

For `Cc1c(C(C)NC(=O)c2csc(C(C)C)n2)cnn1-c1ccccn1` (stereo not given), the inhibition was 1.61%.

As for `O=C(CSc1nc(Nc2ccc(F)cc2)c2ccccc2n1)c1ccc(Cl)cc1`, the inhibition was 10.1%.

Regarding `CC(C)NC(=O)NC(=O)COC(=O)c1ccc(Cl)c(S(N)(=O)=O)c1`, the inhibition is 0.26%.

For `CCCNC(=O)N1CCCC(N2CCN(Cc3ccc4c(c3)OCO4)CC2)C1` (stereo not given), the inhibition is 12.8%.

For `CCc1ccc(C(=O)CC(c2ccccc2)C2CCCCC2=O)cc1` (stereo not given), the inhibition was 2.82%.

Turning to `COc1ccc(CN2CCN(Cc3cc(OC)ccc3OC)CC2)cc1`, the inhibition was 76.4% (active).

On to `Cc1cnc(NCc2ccc3c(c2)OCO3)nc1Nc1ccccc1`, for which the inhibition is 69.7% (active).

As to `CC(=O)c1ccc(OCC(=O)N2CCOCC2)cc1`, the inhibition is -0.62%.

As to `CCC1CCc2c(sc3nc(SCC(=O)Nc4ccc(Br)cc4)n(-c4ccccc4)c(=O)c23)C1` (stereo not given), the inhibition was 10.8%.

Turning to `CN(C)CCN(C)Cc1c(F)cccc1Cl`, the inhibition is 49.6%.

For `CC(C)N1CCC(N2CCN(Cc3cc(F)ccc3F)CC2CCO)CC1` (stereo not given), the inhibition was 5.34%.

With `FC(F)(F)c1cc(-c2cnc3c(NCc4cccnc4)nccn23)cc(C(F)(F)F)c1`, the inhibition is -11.6%.

Consider `CCN1CCN(S(=O)(=O)c2ccc(Br)c(OC)c2)CC1`, for which the inhibition is -5.44%.

As to `COc1ccc(C(=O)COC(=O)c2c3c(nc4ccccc24)CCCC3)cc1OC`, the inhibition was 0.37%.

With `c1ccc(-n2cc(CN3CCOCC3)c(-c3ccc4c(c3)OCCO4)n2)cc1`, the inhibition is 61.7% (active).

Turning to `CCOC(=O)c1sc(NC(=O)C(C)Sc2nnc(CNC(=O)c3ccc(Cl)cc3Cl)n2C)c(C(=O)OCC)c1C` (stereo not given), the inhibition is -5.12%.

In the case of `CCCCCCOC(=O)c1ccc(-c2ccc(-c3ccc(C(=O)OCCCCCC)cc3)cc2)cc1`, the inhibition was 14.5%.
